Laboratory results taken from the supplement of paper PMC7765376.
Over roughly 1,500 compounds, “Excess HSA synergy score (sum over dose matrix of excess over highest single agent)” has its median near 43; the lowest 2% begin near -900. The list comes from a sample in which the lowest values are over-represented; it also holds similar structures and randomly drawn compounds.

System: PEO-1
Experiment: Excess HSA synergy score (sum over dose matrix of excess over highest single agent) (score (summed % response)); higher = less synergy / more antagonism (negative = synergy)
Details: 72 h, read-out: viability/apoptosis luminescence (CellTiter-Glo or Caspase3-Glo / not stated per table)
[1] = matrix design: 6x6, 5-fold dilutions (primary screen)
[2] = matrix design: 10x10, 9-step dilutions (confirmatory)

| Structure (SMILES) | Excess HSA synergy score [1] | Excess HSA synergy score [2] |
| --- | --- | --- |
| C=C1CC[C@@H]2[C@](C)(CO)[C@H](O)CC[C@@]2(C)[C@@H]1C/C=C1/C(=O)OC[C@H]1O [Andrographolide] + CC[C@H](NC(=O)[C@H](C)NC)C(=O)N1C[C@@H](O)C[C@H]1Cc1c(-c2[nH]c3cc(F)ccc3c2C[C@@H]2C[C@H](O)CN2C(=O)[C@H](CC)NC(=O)[C@H](C)NC)[nH]c2cc(F)ccc12 [Birinapant] | 12.7 |  |
| CN1CCCN(C(=O)c2cccc(-c3ccc(/C=C4/C(=O)Nc5ccc(Cl)cc54)o3)c2)CC1 + CC[C@H](NC(=O)[C@H](C)NC)C(=O)N1C[C@@H](O)C[C@H]1Cc1c(-c2[nH]c3cc(F)ccc3c2C[C@@H]2C[C@H](O)CN2C(=O)[C@H](CC)NC(=O)[C@H](C)NC)[nH]c2cc(F)ccc12 [Birinapant] | 92.9 | -1060 |
| C=CC(=O)Nc1cccc(Sc2nc(Nc3ccc(N4CCN(C)CC4)cc3)ncc2Cl)c1 + CC[C@H](NC(=O)[C@H](C)NC)C(=O)N1C[C@@H](O)C[C@H]1Cc1c(-c2[nH]c3cc(F)ccc3c2C[C@@H]2C[C@H](O)CN2C(=O)[C@H](CC)NC(=O)[C@H](C)NC)[nH]c2cc(F)ccc12 [Birinapant] | 73.6 |  |
| Cc1[nH]c(/C=C2\C(=O)Nc3ccc(S(=O)(=O)N(C)c4cccc(Cl)c4)cc32)c(C)c1C(=O)N1CCN(C)CC1 + CC[C@H](NC(=O)[C@H](C)NC)C(=O)N1C[C@@H](O)C[C@H]1Cc1c(-c2[nH]c3cc(F)ccc3c2C[C@@H]2C[C@H](O)CN2C(=O)[C@H](CC)NC(=O)[C@H](C)NC)[nH]c2cc(F)ccc12 [Birinapant] | -71.9 |  |
| N#CCNC(=O)c1ccc(-c2ccnc(Nc3ccc(N4CCOCC4)cc3)n2)cc1 [Momelotinib] + CC[C@H](NC(=O)[C@H](C)NC)C(=O)N1C[C@@H](O)C[C@H]1Cc1c(-c2[nH]c3cc(F)ccc3c2C[C@@H]2C[C@H](O)CN2C(=O)[C@H](CC)NC(=O)[C@H](C)NC)[nH]c2cc(F)ccc12 [Birinapant] | -152 |  |
| CCOC(=O)[C@@H](N)CCC(=O)N[C@@H](CSCc1ccccc1)C(=O)N[C@@H](C(=O)OCC)c1ccccc1 [Ezatiostat] + CC[C@H](NC(=O)[C@H](C)NC)C(=O)N1C[C@@H](O)C[C@H]1Cc1c(-c2[nH]c3cc(F)ccc3c2C[C@@H]2C[C@H](O)CN2C(=O)[C@H](CC)NC(=O)[C@H](C)NC)[nH]c2cc(F)ccc12 [Birinapant] | 49.2 |  |
| c1cc(-c2sc(-c3ccncc3)c(-c3ccncc3)c2-c2ccncc2)ccn1 + CC[C@H](NC(=O)[C@H](C)NC)C(=O)N1C[C@@H](O)C[C@H]1Cc1c(-c2[nH]c3cc(F)ccc3c2C[C@@H]2C[C@H](O)CN2C(=O)[C@H](CC)NC(=O)[C@H](C)NC)[nH]c2cc(F)ccc12 [Birinapant] | 153 |  |
| Cc1nc(Nc2ncc(C(=O)Nc3c(C)cccc3Cl)s2)cc(N2CCN(CCO)CC2)n1 [Dasatinib] + CC[C@H](NC(=O)[C@H](C)NC)C(=O)N1C[C@@H](O)C[C@H]1Cc1c(-c2[nH]c3cc(F)ccc3c2C[C@@H]2C[C@H](O)CN2C(=O)[C@H](CC)NC(=O)[C@H](C)NC)[nH]c2cc(F)ccc12 [Birinapant] | -329 | -1400 |
| COc1cc(-c2nn([C@H]3CC[C@H](N4CCN(C(C)=O)CC4)CC3)c3ncnc(N)c23)ccc1NC(=O)c1cc2ccccc2n1C + CC[C@H](NC(=O)[C@H](C)NC)C(=O)N1C[C@@H](O)C[C@H]1Cc1c(-c2[nH]c3cc(F)ccc3c2C[C@@H]2C[C@H](O)CN2C(=O)[C@H](CC)NC(=O)[C@H](C)NC)[nH]c2cc(F)ccc12 [Birinapant] | 112 |  |
| CO[C@@H]1[C@H](N(C)C(=O)c2ccccc2)C[C@H]2O[C@]1(C)n1c3ccccc3c3c4c(c5c6ccccc6n2c5c31)C(=O)NC4=O [Stauprimide] + CC[C@H](NC(=O)[C@H](C)NC)C(=O)N1C[C@@H](O)C[C@H]1Cc1c(-c2[nH]c3cc(F)ccc3c2C[C@@H]2C[C@H](O)CN2C(=O)[C@H](CC)NC(=O)[C@H](C)NC)[nH]c2cc(F)ccc12 [Birinapant] | 168 |  |
| Cc1[nH]c(/C=C2\C(=O)Nc3ccc(S(=O)(=O)Cc4c(Cl)cccc4Cl)cc32)c(C)c1C(=O)N1CCC[C@@H]1CN1CCCC1 + CC[C@H](NC(=O)[C@H](C)NC)C(=O)N1C[C@@H](O)C[C@H]1Cc1c(-c2[nH]c3cc(F)ccc3c2C[C@@H]2C[C@H](O)CN2C(=O)[C@H](CC)NC(=O)[C@H](C)NC)[nH]c2cc(F)ccc12 [Birinapant] | -132 |  |
| CN(C)C(=O)c1ccc(S(=O)(=O)c2ccc(NC(=O)[C@@](C)(O)C(F)(F)F)c(Cl)c2)cc1 + CC[C@H](NC(=O)[C@H](C)NC)C(=O)N1C[C@@H](O)C[C@H]1Cc1c(-c2[nH]c3cc(F)ccc3c2C[C@@H]2C[C@H](O)CN2C(=O)[C@H](CC)NC(=O)[C@H](C)NC)[nH]c2cc(F)ccc12 [Birinapant] | 50.1 |  |
| NC1(c2ccc(-c3nc4ccn5c(=O)[nH]nc5c4cc3-c3ccccc3)cc2)CCC1 + CC[C@H](NC(=O)[C@H](C)NC)C(=O)N1C[C@@H](O)C[C@H]1Cc1c(-c2[nH]c3cc(F)ccc3c2C[C@@H]2C[C@H](O)CN2C(=O)[C@H](CC)NC(=O)[C@H](C)NC)[nH]c2cc(F)ccc12 [Birinapant] | 208 |  |
| NC(=O)c1cnc(-c2ccc(C3(N)CCC3)cc2)c(-c2ccccc2)c1 + CC[C@H](NC(=O)[C@H](C)NC)C(=O)N1C[C@@H](O)C[C@H]1Cc1c(-c2[nH]c3cc(F)ccc3c2C[C@@H]2C[C@H](O)CN2C(=O)[C@H](CC)NC(=O)[C@H](C)NC)[nH]c2cc(F)ccc12 [Birinapant] | 61.1 |  |
| O=c1cc(-c2ccccc2)oc2cc(O)cc(O)c12 [5,7-Dihydroxyflavone] + CC[C@H](NC(=O)[C@H](C)NC)C(=O)N1C[C@@H](O)C[C@H]1Cc1c(-c2[nH]c3cc(F)ccc3c2C[C@@H]2C[C@H](O)CN2C(=O)[C@H](CC)NC(=O)[C@H](C)NC)[nH]c2cc(F)ccc12 [Birinapant] | -131 |  |
| Cn1cc(C[C@@H](N)C(=O)O)c2ccccc21 [Indoximod] + CC[C@H](NC(=O)[C@H](C)NC)C(=O)N1C[C@@H](O)C[C@H]1Cc1c(-c2[nH]c3cc(F)ccc3c2C[C@@H]2C[C@H](O)CN2C(=O)[C@H](CC)NC(=O)[C@H](C)NC)[nH]c2cc(F)ccc12 [Birinapant] | 168 |  |
| Cc1ccc(-c2ncn(-c3ccc(Nc4nccc(-c5cccc(N6CCOCC6)c5)n4)cc3)n2)cn1 + CC[C@H](NC(=O)[C@H](C)NC)C(=O)N1C[C@@H](O)C[C@H]1Cc1c(-c2[nH]c3cc(F)ccc3c2C[C@@H]2C[C@H](O)CN2C(=O)[C@H](CC)NC(=O)[C@H](C)NC)[nH]c2cc(F)ccc12 [Birinapant] | 108 | -998 |
| CN1CCc2c(c3ccccc3n2Cc2ccc(C(=O)NO)cc2)C1 [Tubastatin A] + CC[C@H](NC(=O)[C@H](C)NC)C(=O)N1C[C@@H](O)C[C@H]1Cc1c(-c2[nH]c3cc(F)ccc3c2C[C@@H]2C[C@H](O)CN2C(=O)[C@H](CC)NC(=O)[C@H](C)NC)[nH]c2cc(F)ccc12 [Birinapant] | -71.8 |  |
| CCCS(=O)(=O)Nc1ccc(F)c(C(=O)c2c[nH]c3ncc(Cl)cc23)c1F + CC[C@H](NC(=O)[C@H](C)NC)C(=O)N1C[C@@H](O)C[C@H]1Cc1c(-c2[nH]c3cc(F)ccc3c2C[C@@H]2C[C@H](O)CN2C(=O)[C@H](CC)NC(=O)[C@H](C)NC)[nH]c2cc(F)ccc12 [Birinapant] | -164 |  |
| Cn1cc(CNCC2CCN(c3ncc(C(=O)NO)cn3)CC2)c2ccccc21 [Quisinostat] + CC[C@H](NC(=O)[C@H](C)NC)C(=O)N1C[C@@H](O)C[C@H]1Cc1c(-c2[nH]c3cc(F)ccc3c2C[C@@H]2C[C@H](O)CN2C(=O)[C@H](CC)NC(=O)[C@H](C)NC)[nH]c2cc(F)ccc12 [Birinapant] | -161 | -1370 |
| Cc1nc(N)sc1-c1ccnc(Nc2ccc(N3CCOCC3)cc2)n1 + CC[C@H](NC(=O)[C@H](C)NC)C(=O)N1C[C@@H](O)C[C@H]1Cc1c(-c2[nH]c3cc(F)ccc3c2C[C@@H]2C[C@H](O)CN2C(=O)[C@H](CC)NC(=O)[C@H](C)NC)[nH]c2cc(F)ccc12 [Birinapant] | 9.08 |  |
| COc1ccc(-c2cc3nccn3c(Nc3ncccc3C(N)=O)n2)cc1OC + CC[C@H](NC(=O)[C@H](C)NC)C(=O)N1C[C@@H](O)C[C@H]1Cc1c(-c2[nH]c3cc(F)ccc3c2C[C@@H]2C[C@H](O)CN2C(=O)[C@H](CC)NC(=O)[C@H](C)NC)[nH]c2cc(F)ccc12 [Birinapant] | 38 |  |
| COc1ccc(OC)c(-c2nnc3ccc(-c4ccc(OC)c(O[C@@H]5CCOC5)c4)nn23)c1 + CC[C@H](NC(=O)[C@H](C)NC)C(=O)N1C[C@@H](O)C[C@H]1Cc1c(-c2[nH]c3cc(F)ccc3c2C[C@@H]2C[C@H](O)CN2C(=O)[C@H](CC)NC(=O)[C@H](C)NC)[nH]c2cc(F)ccc12 [Birinapant] | -150 |  |
| Cc1cc(Nc2cc(N3CCN(C)CC3)nc(Sc3ccc(NC(=O)C4CC4)cc3)n2)n[nH]1 [Tozasertib] + CC[C@H](NC(=O)[C@H](C)NC)C(=O)N1C[C@@H](O)C[C@H]1Cc1c(-c2[nH]c3cc(F)ccc3c2C[C@@H]2C[C@H](O)CN2C(=O)[C@H](CC)NC(=O)[C@H](C)NC)[nH]c2cc(F)ccc12 [Birinapant] | -170 |  |
